Experimental data from the supplement of paper PMC6555819.

What was measured:
Experiment in all cases: PBM binding z-score (relative to random genomic background probes); higher = stronger binding; sequences stand for … in GC…GCGATTGACAGCGTAGAATGAAGG
[1] = system: PPARg:RXRa DBDmut IVT, anti-RXR (DBD mutation: RXRa K156A/R161A, NR concentration 270 nM, RXRa partner concentration 90 nM)
How it was run: (§1)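 Regression normalization was applied to scanned fluorescence from custom Agilent 4×180K protein-binding microarrays. Before scanning, arrays were incubated 1 h with ligand-free nuclear receptor dimers, and binding was detected with antibodies against each partner (one per run). Binding z-scores use the random background probes as reference.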

[2] = system: PPARg:RXRa IVT, anti-PPARg (NR concentration 270 nM, RXRa partner concentration 90 nM)
How it was run: as §1

[3] = system: PPARg DBDmut:RXRa IVT, anti-PPARg (DBD mutation: PPARg1 K132A/R137A, NR concentration 270 nM, RXRa partner concentration 90 nM)
How it was run: as §1

[4] = system: PPARg DBDmut IVT, anti-PPARg (DBD mutation: PPARg1 K132A/R137A, NR concentration 270 nM)
How it was run: as §1

[5] = system: PPARg homodimer (NR concentration 180 nM)
How it was run: as §1

[6] = system: PXR:RXRa (NR concentration 270 nM, RXRa partner concentration 90 nM)
How it was run: as §1

[7] = system: PXR homodimer (NR concentration 270 nM)
How it was run: as §1

[8] = system: RARa:RXR (NR concentration 270 nM, RXRa partner concentration 90 nM)
How it was run: as §1

[9] = system: RARa homodimer (NR concentration 270 nM)
How it was run: as §1

[10] = system: RARb:RXRa (NR concentration 270 nM, RXRa partner concentration 90 nM)
How it was run: as §1

Sequence	PBM binding z-score [1]	PBM binding z-score [2]	PBM binding z-score [3]	PBM binding z-score [4]	PBM binding z-score [5]	PBM binding z-score [6]	PBM binding z-score [7]	PBM binding z-score [8]	PBM binding z-score [9]	PBM binding z-score [10]
AGAATGTGGTTATTAAGATCAGGGAATTGCGGTC	0.321	0.232	0.301	1.09	1.35	-0.0244	0.763	0.105	1.37	0.11
CGTCAAAGTGCAACTAAGGTAACGTAAAGCACGC	0.000169	0.492	-0.123	-0.228	0.0705	1.55	0.00934	2.04	-0.027	2.07
TCATATAGTTAAAGGTGAAAGTCGAACGATATGA	1.5	1.85	0.7	1.07	1.1	0.912	-0.26	1.47	0.716	2.05
TCTAATAGTTGATTAGGGCAACCGAAACAGCGGA	1.74	1.56	0.711	0.3	0.347	0.323	-0.117	0.766	-0.402	0.915
CCTAGCAGGCCAGGCTCACTCAAGCATTTCGCTT	0.917	-0.38	-2.2	-2.12	-1.28	-0.919	-0.688	-1.09	-0.856	-0.239
TAGCCTAGGTCATTGGGCCTGTATAGTACGCATC	2.39	3.03	-0.124	-0.181	1.46	1.65	-0.0817	2.37	-0.457	3.55
TCTTGTAGACCAACAGGAGGTTAAGAAAGATCGA	1.42	0.757	-0.365	0.137	-0.0799	0.757	0.175	0.783	-0.189	0.416
TCTAGTTGGTCACGGAGGTCGCACACGACGGGTA	2.12	2.88	0.487	0.825	1.19	1.79	-0.0843	1.63	0.349	2.47
CCTTACGGGTCAAGGTTATAACACGGGTGGTACG	2.12	3.6	0.305	-0.192	2.04	3.52	0.548	4.5	0.85	4.24
CAAACTAGGTCCCCGGAAGGTCAAAGTCCGCATG	4	4.13	0.31	0.647	3.1	3.72	1.36	3.99	0.686	3.24
CGAACTAGGTCGTTGACAGGACAGTGAATAGTAA	5.75	5.01	0.86	0.354	0.203	0.234	-0.188	0.276	-0.436	1.18
CTCGAAAGGTCGTGCTCAGGTGAGTCTACCAAAC	1.08	1.81	-0.131	-0.101	1.24	3.07	0.183	3.94	-0.14	3.86
TCTAGTTGGTCACGGAGGTAACACACGACGGGTA	2.14	2.58	0.811	0.805	0.896	0.407	0.258	0.834	0.81	1.8
CGTCCAAGGTCAGAGAGGTAAGTGAATGCCGAGT	2.46	2.1	-0.583	-0.788	1.67	2.89	1.46	3.24	0.288	4.67
GCTAGCAGGCCATTTGGCTCACTCAATGACGGGC	0.892	-0.288	-1.29	-1.19	-1.62	-1.01	-0.87	-0.778	-0.899	-0.0959
ATAAGTAGGTTAAGGGTCATTCAGGTTGGTTCGC	7.68	7.64	2.34	2.31	5.84	5.44	4.03	6.12	3	3.75
CGTCCAAGGCCATAGGAGGTCAGTGAAGACAGAT	0.496	1.69	-0.275	-0.658	0.925	3.03	1.16	2	-0.0451	2.9
CCTGCTAGGTCAATGGTTAGCTAAAGCAGCTCGC	4.4	3.57	-0.722	-1.05	0.942	0.745	-0.456	1.29	-0.0432	3.74
ACTTACGGGGCAACGAGGTTATAGCACGCGTATA	2.66	2.16	0.904	0.257	0.811	1.62	0.644	1.73	0.365	1.63
GCTTGGAGATCAAGGTTAAGAAAGACTAAGCTAA	-0.178	0.209	-0.0376	-0.611	0.0193	0.278	-0.313	1.12	-0.305	0.871
TTACTAAGGTGAAGGTCGTTGATCCCTCTGTAGA	3.98	4.68	1.15	0.702	1.39	1.84	0.493	2.6	0.0273	2.58
TCTTGTAGATCAACAGGAGGTTAAGACAGATCGA	1.59	0.984	0.978	0.46	-0.0911	0.727	-0.273	0.694	0.154	0.534
GGACCAAGGTGAATAGGTCGTTGATGAGTAGGCG	1.58	2.18	-0.0535	-0.223	1.34	0.838	0.241	1.74	0.177	2.06
TTACCAAGGTGAGCTTAGGTCGTTGATCCAACTC	1.61	1.67	-0.375	-0.536	-0.601	1.62	-0.264	0.665	-0.83	1.36
